The values that follow come from PubChem BioAssay.

Assay [1] is described as follows: inhibitors of TNFa-induced NFkB p65 translocation, primary screen, imaging, HUVEC, MLSMR starter and 10KST1 sets (AID 438;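 active = inhibition above 20% together with a positive visual image hit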;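 also: compound added about 3h40 before a 20 min TNFalpha stimulation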;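 as to inhibition: signal is the nuclear over cytoplasmic p65 intensity ratio per well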). The conditions noted are these: HUVEC TNFa-induced p65 nuclear translocation; cell count: measured here: nuclei count (cytotoxicity indicator), at 2.08 µM; inhibition: at 2 µM, stronger effect = higher value, 0% TNFa-plus-vehicle, 100% no-TNFa wells.
Assay [2] can be described thus: reduction of polyQ htt aggregates in cells – imaging, exon1htt(103Q)mCFP cells, high-content imaging, primary screen (AID 483;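 active = visual image review flags a hit and inhibition of aggregation exceeds 20%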;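 also: compound exposure lasted 3 days before fixation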;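 as to nuclei count: percent of the per-plate median nuclei count of sample wells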). The settings on record: exon1htt(103Q)mCFP cell line, aggregate imaging, at 2 µM; inhibition of aggregation: stronger effect = higher value; nuclei count: measured here: cell count, toxicity.
Assay [3] is described as follows: endothelial E-selectin expression blockers – imaging, HUVEC, immunofluorescence, MLSMR starter and 10KST1 sets, primary screen (AID 487;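 active = visually confirmed hit in the image check and inhibition above 20%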;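 as to inhibition: signal is fraction of cell area covered by stained E-selectin grains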;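 as to nuclei count: 100% = median nuclei count of all wells on the same plate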). The settings on record: HUVEC TNFalpha-induced E-selectin immunofluorescence imaging, at 2 µM; inhibition: stronger effect = higher value; nuclei count: measured here: cell number, toxicity.
Assay [4] addresses Voltage-gated potassium channel subunit beta-2 (Rattus norvegicus) (UniProt P62483). In words: inhibitors of rat Kvbeta2 reductase activity – biochemical, NADPH fluorescence, primary screen (AID 622;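 active = fluorescence slope higher than the sample average by over 3 SD, cut at about -0.22 in these data, passing the limit was not always enough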;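 also: slope of raw intensity against log time taken from 70 to 1610 s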). The conditions noted are these: recombinant KvBeta, 4-cyanobenzaldehyde reduction, at 10 µM, stronger effect = higher value.
The target is the same in assay [5]. In words: enhancers of rat Kvbeta2 NADPH turnover – biochemical, NADPH fluorescence, primary screen (AID 623;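 active = NADPH fluorescence slope more negative than the mean of all samples by about 3 SD, 99.7% confidence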;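 also: fluorescence intensity change per second fitted from 20 to 320 s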). The conditions noted are these: Recombinant KvBeta, NADPH fluorescence decrease slope, 10 min; at 10 µM; stronger effect = lower value.
For assay [6], the target named is Alpha-2C adrenergic receptor (Homo sapiens) (UniProt P18825). In words: compounds altering alpha2C-coupled GIRK flux – cell-based, HEK293 alpha2C/GIRK1/2, thallium flux, primary screen (AID 624;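 active = fluorescence slope after compound addition differing from the mean of all screened samples at 99.7% confidence, in either direction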;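 also: slope of fluorescence ratio to pre-addition baseline per second over 15 to 24 s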). The conditions noted are these: thallium flux BTC fluorescence, at 10 µM, actives lie on both sides.
A short description of assay [7]: blockers of RIG-like receptor reporter activation – cell-based, Sendai virus stimulus, luciferase, 10K MLSCN set, TLR/RLR signaling modifier project, primary screen (AID 602276;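 active = inhibition at or above 50% at 10 µM; inactive = inhibition below 50%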;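 also: firefly luciferase from ISG56 promoter only with Renilla not read in this screen; 0% = Sendai virus plus DMSO and 100% = medium plus DMSO without virus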). The conditions noted are these: HEK293 RL24 IRF3 luciferase reporter, at 10 µM, stronger effect = higher value. For orientation: A reporter such as luciferase makes a cellular process visible.
The nature of assay [8]: TLR3 IRF3 reporter activation blockers – cell-based, poly I:C stimulus, luciferase, 10K MLSCN set, primary screen (AID 602277). The conditions noted are these: HEK293-TLR3 RL24 IRF3 luciferase reporter, at 10 µM, stronger effect = higher value.

Structures are written as SMILES. The source made the active and inactive calls.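 The calls were made as follows, unless noted: active = inhibition of the reporter signal at or above 50%; inactive = inhibition below 50%.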

Voltage-gated potassium channel subunit beta-2 (Rattus norvegicus), sequence (P62483 whole entry, looked up): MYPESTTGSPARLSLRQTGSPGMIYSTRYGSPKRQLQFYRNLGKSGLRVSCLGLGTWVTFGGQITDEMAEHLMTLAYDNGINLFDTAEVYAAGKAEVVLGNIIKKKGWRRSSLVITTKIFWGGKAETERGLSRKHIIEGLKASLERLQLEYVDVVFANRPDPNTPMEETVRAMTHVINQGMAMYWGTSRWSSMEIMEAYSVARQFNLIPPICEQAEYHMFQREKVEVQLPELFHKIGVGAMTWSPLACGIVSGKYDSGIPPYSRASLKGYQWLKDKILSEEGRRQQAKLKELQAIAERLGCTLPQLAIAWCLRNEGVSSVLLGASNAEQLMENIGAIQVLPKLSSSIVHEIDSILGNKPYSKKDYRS
Alpha-2C adrenergic receptor (Homo sapiens), sequence (P18825 whole entry, looked up): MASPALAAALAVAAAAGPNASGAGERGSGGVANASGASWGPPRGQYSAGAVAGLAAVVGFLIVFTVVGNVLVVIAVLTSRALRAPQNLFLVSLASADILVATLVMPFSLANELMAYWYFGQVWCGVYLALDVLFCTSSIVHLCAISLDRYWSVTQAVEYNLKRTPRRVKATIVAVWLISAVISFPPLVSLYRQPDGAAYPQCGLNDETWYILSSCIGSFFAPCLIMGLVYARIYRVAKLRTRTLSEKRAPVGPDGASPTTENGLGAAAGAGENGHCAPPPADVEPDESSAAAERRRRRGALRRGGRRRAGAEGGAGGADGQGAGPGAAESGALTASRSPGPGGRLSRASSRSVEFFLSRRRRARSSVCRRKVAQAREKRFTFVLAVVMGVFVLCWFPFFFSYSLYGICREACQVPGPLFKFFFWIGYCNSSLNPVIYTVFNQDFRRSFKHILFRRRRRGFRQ

As to `C(=N\c1c(-c2ccccc2)nc2n1CCS2)/c1ccccc1`, in assay [1], the cell count was 594. Besides, the inhibition (usually the change of the read-out against control, counted positive when it falls) in assay [1] is -22.1% (inactive); in assay [3], 18.8% (inactive); in assay [7], 0.61% (inactive); in assay [8] it was 10.6% (inactive). For the same compound, in assay [2], the inhibition of aggregation was -0.7% (inactive). In addition, the nuclei count in assay [2] worked out at 86%; in assay [3] it was 43.9%. In addition, in assay [4], the fluorescence slope was -0.458 (inactive). Besides, the NADPH fluorescence slope in assay [5] is -3.7e-05 (inactive). Also, in assay [6], the slope is 0.00231 (inactive).
In the case of `COC(=O)CC(C(=O)Nc1cc(C(=O)OC)cc(C(=O)OC)c1)N1CCN(C)CC1` (stereo unspecified), the cell count in assay [1] amounted to 661. Besides, the inhibition was -7.5% (inactive) in assay [1], -105% (inactive) in assay [3], -2.88% (inactive) in assay [7] and 9.86% (inactive) in assay [8]. Also, the inhibition of aggregation in assay [2] was -3.2% (inactive). Also, the nuclei count amounted to 99.8% in assay [2] and 107% in assay [3]. Moreover, the fluorescence slope in assay [4] was -0.547 (inactive). Also, the NADPH fluorescence slope in assay [5] is -4.3e-05 (inactive). For the same compound, in assay [6], the slope is 0.00646 (inactive).
On to `CCOC(=O)N1CCN(C(=O)CSCC(=O)Nc2nc(-c3ccc(OC)cc3)cs2)CC1`, for which the cell count in assay [1] amounted to 450. Further, the inhibition in assay [1] was 2.7% (inactive); in assay [3], 41.9% (inactive); in assay [7], -14.1% (inactive); in assay [8], -24.6% (inactive). Further, the inhibition of aggregation in assay [2] was -44% (inactive). In addition, the figures for the nuclei count in assay [2] and in assay [3] were 54% and 91.3%, respectively. Moreover, in assay [4], the fluorescence slope is -0.425 (inactive). Further, the NADPH fluorescence slope in assay [5] is -8.7e-05 (inactive). In addition, the slope in assay [6] was 0.00636 (inactive).
Take `COC(=O)c1ccc(-n2nnnc2SCc2nn[nH]n2)cc1`: the cell count in assay [1] turned out to be 543. Besides, the inhibition in assay [1] is -7.8% (inactive); in assay [3], -29% (inactive); in assay [7], -8.25% (inactive); in assay [8], -3.28% (inactive). The inhibition of aggregation in assay [2] is -11.5% (inactive). Moreover, the nuclei count was 99.6% in assay [2] and 130% in assay [3]. In assay [4], the fluorescence slope is -0.35 (inactive). The NADPH fluorescence slope in assay [5] is 1.4e-05 (inactive). Also, the slope in assay [6] is 0.00668 (inactive).
Regarding `CCc1ccc(CNCc2cccnc2)cc1`, in assay [1], the cell count came out at 273. The inhibition in assay [1] is -1.6% (inactive); in assay [3], -19.3% (inactive); in assay [7] it was 3.34% (inactive); in assay [8], 18.6% (inactive). For the same compound, the inhibition of aggregation in assay [2] is 18% (inactive). Further, the nuclei count in assay [2] stood at 101%; in assay [3], 116%. The fluorescence slope in assay [4] is -0.464 (inactive). In addition, in assay [5], the NADPH fluorescence slope was -3e-05 (inactive). Further, in assay [6], the slope was 0.00429 (inactive).
On to `CCN(CC)CCn1c(OC)cc(=O)[nH]c1=O`, for which, in assay [1], the cell count stood at 411. Moreover, the inhibition in assay [1] is 5.3% (inactive); in assay [3] it was -137% (inactive); in assay [7], 10.7% (inactive); in assay [8], 18.4% (inactive). Further, in assay [2], the inhibition of aggregation is -27.5% (inactive). The nuclei count in assay [2] worked out at 108%; in assay [3], 114%. In addition, the fluorescence slope in assay [4] was -0.503 (inactive). Further, the NADPH fluorescence slope in assay [5] was 1.6e-06 (inactive). For the same compound, the slope in assay [6] is 0.00433 (inactive).
As to `O=C1CC(c2cccs2)CC2=C1C(c1ccccc1)n1ncnc1N2` (stereo unspecified), in assay [1], the cell count came out at 577. The inhibition in assay [1] is 3.1% (inactive); in assay [3], -72.5% (inactive); in assay [7], 13.5% (inactive); in assay [8], 25.2% (inactive). Also, the inhibition of aggregation in assay [2] was 4.6% (inactive). Also, the figures for the nuclei count in assay [2] and in assay [3] were 90.7% and 98.9%, respectively. Moreover, the fluorescence slope in assay [4] is -0.597 (inactive). Besides, in assay [5], the NADPH fluorescence slope was 4.2e-06 (inactive). Further, in assay [6], the slope is 0.00446 (inactive).
As for `CCN(C(=O)c1c(OC)cccc1OC)c1nnc(-c2cccnc2)s1`, the cell count in assay [1] came out at 892. The inhibition in assay [1] was 3.3% (inactive); in assay [3], -49.6% (inactive); in assay [7], 8.32% (inactive); in assay [8] it was 18.6% (inactive). In assay [2], the inhibition of aggregation was -35.8% (inactive). For the same compound, the nuclei count in assay [2] came to 105%; in assay [3] it was 137%. In addition, the fluorescence slope in assay [4] is -0.336 (inactive). The NADPH fluorescence slope in assay [5] is -3.4e-05 (inactive). For the same compound, in assay [6], the slope is 0.00467 (inactive).
For the compound `O=C(CSc1nnc(-c2ccccc2)o1)N1CCN(c2ccccc2)CC1`, the cell count in assay [1] came out at 220. The inhibition in assay [1] was 12.5% (inactive); in assay [3], -98.1% (inactive); in assay [7], 5.38% (inactive); in assay [8], 2.42% (inactive). Besides, the inhibition of aggregation in assay [2] was -9.2% (inactive). The nuclei count in assay [2] turned out to be 88.7%; in assay [3], 105%. For the same compound, in assay [4], the fluorescence slope is -0.406 (inactive). The NADPH fluorescence slope in assay [5] is -3.6e-05 (inactive). Besides, the slope in assay [6] is 0.0062 (inactive).
As to `Cc1cc(C(=O)NCc2ccc(S(N)(=O)=O)cc2)cs1`, the cell count in assay [1] was 321. The inhibition was 4.7% (inactive) in assay [1], 9.5% (inactive) in assay [3], 13.4% (inactive) in assay [7] and 10.9% (inactive) in assay [8]. The inhibition of aggregation in assay [2] is -10.8% (inactive). Besides, the nuclei count came to 108% in assay [2] and 91.3% in assay [3]. The fluorescence slope in assay [4] was -0.63 (inactive). Moreover, in assay [5], the NADPH fluorescence slope was -2.4e-05 (inactive). In addition, the slope in assay [6] is 0.00394 (inactive).
For `Nn1c(Cc2ccccc2F)nnc1SCC(=O)N1CC(=O)Nc2ccccc21`, the cell count in assay [1] came out at 324. Further, the inhibition is 20.7% (inactive) in assay [1], -11.5% (inactive) in assay [3], 11.5% (inactive) in assay [7] and 36.8% (inactive) in assay [8]. In assay [2], the inhibition of aggregation is 11.9% (inactive). Besides, the nuclei count came out at 107% in assay [2] and 105% in assay [3]. Besides, the fluorescence slope in assay [4] was -0.39 (inactive). Besides, in assay [5], the NADPH fluorescence slope is 6.9e-08 (inactive). In assay [6], the slope was 0.00403 (inactive).
For `O=C(NCC(=O)N(c1cnc2ccccc2c1)C(C(=O)NC1CCCC1)c1ccncc1)c1ccco1` (stereo unspecified), the cell count in assay [1] is 501. Further, the inhibition in assay [1] was -7.1% (inactive); in assay [3], -6.5% (inactive); in assay [7], 15.1% (inactive); in assay [8], 17.8% (inactive). Also, the inhibition of aggregation in assay [2] was -3.6% (inactive). Besides, the results for the nuclei count in assay [2] and in assay [3] were 102% and 107%, respectively. Moreover, the fluorescence slope in assay [4] was -0.532 (inactive). Moreover, the NADPH fluorescence slope in assay [5] was 5.2e-05 (inactive). In addition, in assay [6], the slope was 0.00551 (inactive).
As to `COc1ccccc1N1CCN(CC(O)c2ccc3cc[nH]c3c2)CC1` (stereo unspecified), in assay [1], the cell count amounted to 633. Besides, the inhibition in assay [1] was -3.9% (inactive); in assay [3], -43.4% (inactive); in assay [7] it was -0.148% (inactive); in assay [8] it was 27.7% (inactive). The inhibition of aggregation in assay [2] is 3.6% (inactive). Also, the nuclei count in assay [2] turned out to be 114%; in assay [3], 105%. The fluorescence slope in assay [4] was -0.54 (inactive). For the same compound, the NADPH fluorescence slope in assay [5] was -1.4e-05 (inactive). In addition, the slope in assay [6] is 0.0062 (inactive).
`CCN(CC)S(=O)(=O)N1CCC(C(=O)NC2CCCc3ccccc32)CC1` (stereo unspecified): in assay [1], the cell count turned out to be 690. In addition, the inhibition in assay [1] is 5.7% (inactive); in assay [3], -8.8% (inactive); in assay [7] it was -11.5% (inactive); in assay [8], -8.15% (inactive). For the same compound, in assay [2], the inhibition of aggregation is -6.5% (inactive). Moreover, the nuclei count in assay [2] was 95%; in assay [3] it was 116%. Besides, the fluorescence slope in assay [4] is -0.49 (inactive). In assay [5], the NADPH fluorescence slope is 8.8e-05 (inactive). The slope in assay [6] is 0.00498 (inactive).
With `CC(NC(=O)Nc1ccccc1)C(c1cccs1)N1CCOCC1` (stereo unspecified), the cell count in assay [1] was found to be 606. Besides, the inhibition is -0.5% (inactive) in assay [1], -2.9% (inactive) in assay [3], 1.55% (inactive) in assay [7] and 31% (inactive) in assay [8]. In addition, the inhibition of aggregation in assay [2] was -6.2% (inactive). The results for the nuclei count in assay [2] and in assay [3] were 97.6% and 111%, respectively. For the same compound, in assay [4], the fluorescence slope is -0.6 (inactive). The NADPH fluorescence slope in assay [5] is -9.3e-06 (inactive). For the same compound, the slope in assay [6] is 0.00654 (inactive).
For `CCC1CCCCN1C(=O)Cn1c(C(=O)OC)cc2sc(Cl)cc21` (stereo unspecified), the cell count in assay [1] worked out at 505. The inhibition in assay [1] was -11.3% (inactive); in assay [3], 7.9% (inactive); in assay [7], 9.78% (inactive); in assay [8], 34.6% (inactive). Also, in assay [2], the inhibition of aggregation was -19.4% (inactive). For the same compound, the nuclei count was 107% in assay [2] and 94.4% in assay [3]. The fluorescence slope in assay [4] is -0.388 (inactive). For the same compound, the NADPH fluorescence slope in assay [5] was -2e-05 (inactive). In addition, the slope in assay [6] is 0.00448 (inactive).
